Shown are actives, neighbours in structure and some others; about 1.3% of the full set was active somewhere.
Gli-Sufu antag: antagonists of Gli-Sufu signaling. Sufu-KO-LIGHT fibroblasts, Gli luciferase reporter luminescence. inhibition, % at 5 µM. 0.74% of 340,000 active. AID 588413;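 active means inhibition above about 55%, limit read from the data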
SRC2 inh: human SRC2 (NCOA2) inhibition; HEK293 GAL4-SRC2 luciferase reporter, luminescence; Q15596; inhibition, % at 9 µM; AID 651957; 0.17% of 370,000 active;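 active means inhibition above the mean inhibition of all tested compounds plus 3 SD, set per campaign, cut at about 52% in these data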
NCOA1 inh: inhibits human SRC1 coactivator; Q15788; HEK293 GAL4-SRC1 luciferase reporter, luminescence; inhibition, % at 3.6 µM; 0.12% of 360,000 active;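 active means inhibition above the campaign mean plus 3 SD, with each screening campaign given its own cutoff, cut at about 60% in these data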
COUP-TFII inh: inhibitors of human COUP-TFII (NR2F2) | P24468 | HEK293T NGFI-A luciferase reporter, luminescence | 0.7% of 370,000 active | inhibition, % at 8.6 µM;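 active means inhibition above a per-plate cutoff, mean inhibition of test wells between control levels plus 3 SD, cut at about 38% in these data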;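 further: cells cotransfected with COUP-TFII expression vector driving the NGFI-A reporter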
Target sequence (P24468 whole entry, looked up): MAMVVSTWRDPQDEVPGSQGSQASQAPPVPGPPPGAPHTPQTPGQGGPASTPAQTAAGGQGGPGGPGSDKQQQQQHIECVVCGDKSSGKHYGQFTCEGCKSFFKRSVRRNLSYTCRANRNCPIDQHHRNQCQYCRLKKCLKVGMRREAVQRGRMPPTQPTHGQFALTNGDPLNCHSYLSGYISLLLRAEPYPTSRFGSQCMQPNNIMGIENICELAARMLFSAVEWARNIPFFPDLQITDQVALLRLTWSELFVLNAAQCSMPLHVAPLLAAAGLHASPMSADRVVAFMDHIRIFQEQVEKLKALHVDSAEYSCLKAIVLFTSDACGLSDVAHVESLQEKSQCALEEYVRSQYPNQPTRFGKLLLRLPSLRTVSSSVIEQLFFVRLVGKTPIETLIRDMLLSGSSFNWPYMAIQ
SRC3 inh: human NCOA3 inhibition; 0.17% of 360,000 active; inhibition, % at 3.6 µM; AID 588352; HEK293 GAL4-SRC3 luciferase reporter, luminescence;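 active means inhibition above a per-campaign cutoff, the mean of all compounds plus 3 SD, cut at about 60% in these data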;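 further: higher means less SRC3-driven luciferase light from the GAL4 reporter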
NR5A2 inv ag: inverse agonists of human LRH-1 (NR5A2); O00482; HEK293T StAR-luciferase reporter, LRH-1 transfected, 24 h; inhibition, % at 3.6 µM; 0.13% of 360,000 active; AID 602396;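 active means inhibition above the mean inhibition of all tested compounds plus 3 SD, cut at about 73% in these data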
Gli antag conf: confirmation of Gli-SUFU pathway antagonists; shares compounds with Gli-Sufu antag; Sufu-KO-LIGHT cells, Gli luciferase reporter, luminescence; inhibition, % at 5 µM; 40% of 2,500 active; AID 602428;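 active means mean inhibition at 5 µM reaching about 45%, limit read from the data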
Gli cytotox: cytotoxic in Gli-SUFU antagonist counter-screen; 32% of 2,500 active; AID 651994; cytotoxicity, % at 5 µM; Sufu-KO-LIGHT cells cytotoxicity, ATP luminescence; shares compounds with Gli-Sufu antag;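 active means mean cytotoxicity at 5 µM above about 25%, limit read from the data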;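 further: cells exposed to compound overnight for roughly 16 to 18 hours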
Wnt3a counter: counter-screen for Gli-SUFU antagonists: Wnt3a reporter inhibition | Wnt-LIGHT cells, Wnt3a-driven luciferase reporter, luminescence | shares compounds with Gli-Sufu antag | 20% of 2,500 active | inhibition, % at 6.25 µM;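 active means mean inhibition above about 25%, limit read from the data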
Large screens that a line does not name were inactive (follow-up assays come after a bar, where shown).

Nc1nc2ccccc2n1/N=C/c1ccc([N+](=O)[O-])s1	none | Gli antag conf 53 | Gli cytotox inactive | Wnt3a counter inactive
O=C(c1ccc(Cl)cc1)N1CCN(c2ccnc3cc(Cl)ccc23)CC1	Gli-Sufu antag 67 | Gli antag conf 69 | Gli cytotox inactive | Wnt3a counter inactive
CCOc1ccc(N(CC(=O)Nc2c(C)n(C)n(-c3ccccc3)c2=O)S(=O)(=O)c2ccc3c(c2)N(C(=O)C2CCC2)CC3)cc1	none (no result: Gli-Sufu antag, NCOA1 inh, SRC3 inh, NR5A2 inv ag)
COC(=O)[C@]12C[C@H](CC(=O)NCCCCc3ccccc3)C(=O)N(Cc3ccc(Cl)cc3Cl)C1=C[C@H](C(C)(C)C)O[C@@H]2C	none (no result: Gli-Sufu antag, NCOA1 inh, SRC3 inh, NR5A2 inv ag)
CCC(=O)N1CCN(c2ccnc3cc(Cl)ccc23)CC1	none
CCOc1ccc(NC(=O)CCSc2nnc(C)s2)cc1	none | Gli antag conf inactive | Gli cytotox inactive | Wnt3a counter inactive
COc1ccc(C2C3=C(CC(C)(C)CC3=O)Nc3c2c(=O)n(C)c(=O)n3C)cc1OC (stereo unspecified)	Gli-Sufu antag 58 | Gli antag conf inactive | Gli cytotox 29 | Wnt3a counter inactive
COc1ccc(N2CCN(C3CCCN(S(=O)(=O)c4ccc(C)cc4C)C3)CC2)cc1 (stereo unspecified)	Gli-Sufu antag 60 | Gli antag conf inactive | Gli cytotox inactive | Wnt3a counter inactive
COc1ccc(Cl)cc1C(=O)NNC(=O)CSc1nnc2ccccn12	none | Gli antag conf inactive | Gli cytotox inactive | Wnt3a counter inactive
COc1ccc(-n2nc(C(=O)c3cccs3)cc(-c3nc4ccccc4[nH]3)c2=N)cc1	Gli-Sufu antag 98 | Gli antag conf inactive | Gli cytotox inactive | Wnt3a counter inactive
Cc1ccc(-c2nnc(NC(=O)c3ccco3)o2)c(C)c1	Gli-Sufu antag 73 | Gli antag conf inactive | Gli cytotox inactive | Wnt3a counter inactive
Nc1ccc(N=Nc2ccc(O)cc2)c(N)n1	Gli-Sufu antag 60 | Gli antag conf inactive | Gli cytotox 26 | Wnt3a counter inactive
Cc1ccc(NC(=O)c2ccccc2F)nc1	Gli-Sufu antag 99.5 | Gli antag conf inactive | Gli cytotox inactive | Wnt3a counter inactive
N#C/C(=N\Nc1ccc(Cl)cc1)C(N)=S	Gli-Sufu antag 60 | Gli antag conf 59 | Gli cytotox inactive | Wnt3a counter 32
COc1ccccc1N1CCN(C(=O)c2cc3c(C)nn(-c4ccccc4)c3s2)CC1	none (no result: Gli-Sufu antag, NCOA1 inh, SRC3 inh, NR5A2 inv ag)
COc1cc2nc(=S)n3[nH]c(CCn4nc(C)cc4C)nc3c2cc1OC	Gli-Sufu antag 68 | Gli antag conf inactive | Gli cytotox inactive | Wnt3a counter inactive
CC(=O)Nc1ccc(C(/C=C/c2ccccc2)Cc2ccccc2)cc1 (stereo unspecified)	none (no result: Gli-Sufu antag, NCOA1 inh, SRC3 inh, NR5A2 inv ag)
COc1ccc(-c2noc(CCC(=O)O)n2)cc1	none
O=C(Nc1ccc(F)c(C(F)(F)F)c1)Nc1nnc(-c2ccncc2)s1	none (no result: Gli-Sufu antag, SRC2 inh, NCOA1 inh, SRC3 inh, NR5A2 inv ag)
Cc1cc(NC(=O)CSc2ccc(-c3nc4cc(C)c(C)cc4[nH]3)cn2)no1	Gli-Sufu antag 97 (no result: SRC2 inh, COUP-TFII inh) | Gli antag conf inactive | Gli cytotox 27 | Wnt3a counter inactive
CCOC(=O)c1sc(NC(=O)Nc2ccccc2F)nc1C	none | Gli antag conf inactive | Gli cytotox 49.1 | Wnt3a counter 84.6
Cc1cccc(C)c1NC1=C(Cl)C(=O)OC1OC(C)C (stereo unspecified)	none | Gli antag conf inactive | Gli cytotox inactive | Wnt3a counter inactive
Fc1ccc(-[n+]2nc(Nc3ccccc3)sc2-c2c(Cl)cccc2Cl)cc1	none
Cc1cc(Nc2cccc(Cl)c2)nc(NCc2ccccc2)n1	Gli-Sufu antag 74 | Gli antag conf 52 | Gli cytotox 32 | Wnt3a counter inactive
COc1ccc(CN2CCN(Cc3cccc(Oc4ccccc4)c3)CC2)c(OC)c1OC	none | Gli antag conf inactive | Gli cytotox 26 | Wnt3a counter inactive
CC(=O)Nc1cccc(C(=O)Nc2cccc3ncccc23)c1	Gli-Sufu antag 86 | Gli antag conf inactive | Gli cytotox inactive | Wnt3a counter inactive
COc1ccc(Cn2cc(CN3[C@@H](Cc4ccccc4)COc4cc(Br)ccc4S3(=O)=O)nn2)cc1	none (no result: Gli-Sufu antag, NCOA1 inh, SRC3 inh, NR5A2 inv ag)
Cc1ccc(OCC(=O)OCC(=O)Nc2sccc2C(N)=O)cc1C	none
CCN(CC)c1ccc(/C=N/n2nnnc2N)c(O)c1	none
Cc1ccc2ccc3ccc(C)nc3c2n1	NR5A2 inv ag 89 | Gli antag conf 47 | Gli cytotox inactive | Wnt3a counter inactive
Cc1ccc(NC(=O)c2ccncc2)cc1S(=O)(=O)N(C)C	none
CCOC(=O)C1=CCN(S(=O)(=O)c2ccc(Br)cc2)C1c1cccc(Br)c1 (stereo unspecified)	none (no result: Gli-Sufu antag, NCOA1 inh, SRC3 inh, NR5A2 inv ag)
O=C(Nc1ccccc1Cl)C1CCCN(S(=O)(=O)c2cccc3cccnc23)C1 (stereo unspecified)	Gli-Sufu antag 75.6 | Gli antag conf inactive | Gli cytotox inactive | Wnt3a counter inactive
O=C(c1ccc(Cl)cc1)c1ccc(OCC(=O)N2CCOCC2)cc1	Gli-Sufu antag 68.9 | Gli antag conf inactive | Gli cytotox inactive | Wnt3a counter inactive
CCN(CC)C(=O)CC[C@H]1CC[C@]2(CCCN(C(=O)c3ccc4ccccc4n3)C2)O1	none (no result: Gli-Sufu antag, NCOA1 inh, SRC3 inh, NR5A2 inv ag)
CSCCC(NC(N)=O)C(=O)Nc1cccc(S(=O)(=O)N2CCOCC2)c1 (stereo unspecified)	none
O=C(c1c(F)cccc1F)N1CCC(Oc2cccnc2)CC1	none (no result: Gli-Sufu antag, NCOA1 inh, SRC3 inh, NR5A2 inv ag)
Cc1ccsc1C1C(C#N)=C(N)Oc2n[nH]c(C)c21 (stereo unspecified)	Gli-Sufu antag 65 | Gli antag conf inactive | Gli cytotox inactive | Wnt3a counter inactive
COC(=O)CCC(=O)N1C2=NC3=C(C(=O)N(Cc4ccc5c(c4)OCO5)C3=O)C3N(C)c4ccccc4[C@]23C[C@H]1CO (stereo partly specified)	none (no result: Gli-Sufu antag, NCOA1 inh, SRC3 inh, NR5A2 inv ag)
CN(CCCOC(=O)c1cc2ccccc2o1)C1CN(Cc2cn(Cc3ccc([N+](=O)[O-])cc3)nn2)S(=O)(=O)C1 (stereo unspecified)	none (no result: Gli-Sufu antag, NCOA1 inh, SRC3 inh, NR5A2 inv ag)
CC(C)[C@H](NC(N)=O)C(=O)Nc1ccc(F)c(Cl)c1	none | Gli antag conf inactive | Gli cytotox inactive | Wnt3a counter inactive
NC(=O)c1ncn([C@@H]2O[C@H](C(=O)N[C@H](Cc3c[nH]c4ccccc34)C(=O)O)[C@@H](O)[C@H]2O)n1	none (no result: Gli-Sufu antag, NCOA1 inh, SRC3 inh, NR5A2 inv ag)
Cc1ccc(Cn2cc(CN3[C@@H](Cc4ccccc4)COc4cc(Br)ccc4S3(=O)=O)nn2)cc1	none (no result: Gli-Sufu antag, NCOA1 inh, SRC3 inh, NR5A2 inv ag)
Cc1ccc(C(=O)c2cc([N+](=O)[O-])ccc2N2CCCCC2)c(C)c1	Gli-Sufu antag 59 | Gli antag conf 53 | Gli cytotox 60 | Wnt3a counter inactive
